OTUD3 inh: inhibitors of human OTUD3 deubiquitinase | OTU domain-containing protein 3 (Homo sapiens), Q5T2D3 | purified OTUD3, Ub-rhodamine fluorescence, 2 h | inhibition, % at 25 µM | actives 0.7% (n = 47,000)
USP17 block: inhibitors of human USP17 deubiquitinase; AID 1645855, 2021; Ubiquitin carboxyl-terminal hydrolase 17-like protein 5 (Homo sapiens), A8MUK1; purified USP17, Ub-rhodamine cleavage fluorescence, 3 h; inhibition, % at 50 µM; actives 6.5% (n = 47,000)
USP28 block: inhibitors of human USP28 deubiquitinase; actives 3% (n = 47,000); purified USP28, Ub-rhodamine cleavage fluorescence, 30 min; AID 1645857, 2021; inhibition, % at 25 µM; Ubiquitin carboxyl-terminal hydrolase 28 (Homo sapiens), Q96RU2
Target sequence (Q96RU2 whole entry, looked up): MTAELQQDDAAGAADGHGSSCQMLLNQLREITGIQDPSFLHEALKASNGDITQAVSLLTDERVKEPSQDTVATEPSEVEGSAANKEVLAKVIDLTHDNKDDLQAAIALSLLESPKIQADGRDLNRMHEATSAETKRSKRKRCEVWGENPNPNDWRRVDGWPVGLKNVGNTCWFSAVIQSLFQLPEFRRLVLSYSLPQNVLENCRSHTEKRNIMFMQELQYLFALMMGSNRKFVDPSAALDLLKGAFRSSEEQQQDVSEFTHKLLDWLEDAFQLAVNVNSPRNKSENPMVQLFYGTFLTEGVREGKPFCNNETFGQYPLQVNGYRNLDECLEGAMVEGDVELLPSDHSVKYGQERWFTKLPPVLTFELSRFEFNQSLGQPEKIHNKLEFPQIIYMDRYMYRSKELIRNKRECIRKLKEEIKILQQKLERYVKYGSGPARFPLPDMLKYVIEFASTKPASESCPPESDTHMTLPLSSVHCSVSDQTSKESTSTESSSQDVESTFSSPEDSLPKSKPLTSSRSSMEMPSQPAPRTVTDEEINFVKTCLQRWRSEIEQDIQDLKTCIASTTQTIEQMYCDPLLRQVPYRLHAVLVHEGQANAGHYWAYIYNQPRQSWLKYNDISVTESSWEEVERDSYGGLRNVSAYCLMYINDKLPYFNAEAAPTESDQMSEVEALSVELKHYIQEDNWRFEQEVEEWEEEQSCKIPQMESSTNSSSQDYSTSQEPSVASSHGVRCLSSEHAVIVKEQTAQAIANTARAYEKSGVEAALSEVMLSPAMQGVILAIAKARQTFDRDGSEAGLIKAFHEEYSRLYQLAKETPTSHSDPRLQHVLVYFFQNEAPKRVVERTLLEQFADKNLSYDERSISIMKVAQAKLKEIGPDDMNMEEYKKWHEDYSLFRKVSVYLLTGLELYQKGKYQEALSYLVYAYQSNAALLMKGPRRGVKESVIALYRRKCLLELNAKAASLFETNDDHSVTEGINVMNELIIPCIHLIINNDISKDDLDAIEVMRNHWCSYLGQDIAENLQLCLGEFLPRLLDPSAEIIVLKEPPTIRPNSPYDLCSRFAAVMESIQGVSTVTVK
USP30 block: inhibitors of human USP30 deubiquitinase; Ubiquitin carboxyl-terminal hydrolase 30 (Homo sapiens), Q70CQ3; purified USP30, Ub-rhodamine cleavage fluorescence; inhibition, % at 25 µM; actives 5.3% (n = 47,000)
Hits are given with their value; - = inactive; . = not tested or not shown. An excerpt weighted towards active compounds, which were near 12% of everything screened. Cut-off read from the data, not from the text of the source: active = inhibition above about 30%; inactive = the rest.

SMILES | OTUD3 inh | USP17 block | USP28 block | USP30 block
COc1ccc2c(c1)c1ncn(CCN3CCCC3)c(=O)c1n2C | - | - | - | -
CC1(C)CCCC2=C1CC(C)(C)C(N(C(=O)/C=C/C(=O)O)c1ccccc1)C2 (centres undefined) | 41 | 77 | 49 | 75
O=C1CN(C(=O)COC(=O)Cc2cccc3ccccc23)c2ccccc2N1 | - | - | - | -
O=C(NC1CCc2nc(C(F)(F)F)cn2C1)C1CCOCC1 (centres undefined) | - | - | - | -
COc1ccc(-c2cc(C(=O)N3CCN(c4ccc(N5CCOCC5)nn4)CC3)[nH]n2)cc1 | - | 38 | 32 | -
C=CCNCc1cc(-c2ccc(F)cc2)cn2nnnc12 | - | - | - | -
CN(C)C(=O)N1CCC2(CC1)NC(=O)c1ccccc12 | - | - | - | -
CCCCCCCC/C=C\CCCCCCCC(=O)O | - | - | - | -
O=C(Cn1cnc(S(=O)(=O)N2CCc3ccccc32)c1)Nc1ccc(F)cc1 | - | - | - | -
COc1cc(NC(=O)Cn2nc(C(C)C)c(-c3cc(C)no3)cc2=O)cc(OC)c1 | - | 31 | 38 | 32
CC1=C(Cn2c3cccc(=O)c-3nc3ccccc32)CCC(C)(C)C1 | 73.8 | 77.8 | 73.6 | -
CN(C)CCNC(=O)c1ccn(-c2ccc3ccc(-c4cnn(C)c4)cn23)n1 | - | - | - | -
CCc1ccc(-n2c(=O)c3cccnc3n2CC(=O)Nc2cccc(Cl)c2)cc1 | - | - | - | -
CCOc1ccccc1NC(=O)Cn1c(=O)n(CCCC(=O)N2CCc3ccccc3C2)c(=O)c2ccccc21 | - | - | - | 45
O=c1c(NCCCN2CCCC2)nc2ccncc2n1Cc1ccccc1 | - | 58 | - | -
O=C1CN(C(=O)COC(=O)C(c2ccccc2)c2ccccc2)c2ccccc2N1 | - | - | 32 | -
O=C(NCC1CCCN(Cc2ccc3c(c2)CCO3)C1)c1cccc2ccccc12 (centres undefined) | - | - | - | -
CC(=O)c1ccc(NC(=O)CSc2nc(-c3ccccc3)nc3c2COC(C)(C)C3)cc1 | 31 | - | - | -
CNC(=O)NC(=O)CSc1nnc(-c2ccc(Cl)cc2)o1 | - | 33 | - | -
Cc1ccccc1NC(=O)c1cc(S(=O)(=O)N2CCCCCC2)cn1C | - | - | - | -
O=C1NCCCCC1NS(=O)(=O)c1cccc(C(F)(F)F)c1 (centres undefined) | - | - | - | -
Cc1cccc(NC(=O)CC2Nc3ccccc3OC2=O)c1 (centres undefined) | - | 41 | - | -
COc1ccc2ncc(S(=O)(=O)c3ccccc3)c(N3CCC(C)CC3)c2c1 | - | - | - | -
Cc1cccc(-n2c(Cc3cc(=O)[nH]c(=O)[nH]3)nnc2SCC(=O)Nc2ccc(F)cc2F)c1 | - | - | - | -
O=C(/C=C/c1ccc2c(c1)OCO2)N1CCCc2ccccc21 | - | - | - | 46
SMILES | OTUD3 inh | USP17 block | USP28 block | USP30 block
Cc1ccc(C(=O)OCC(=O)Nc2cc(S(=O)(=O)N3CCCCC3)ccc2C)cc1C | - | - | - | -
Cc1ccccc1CS(=O)(=O)N1CCC(C(=O)N2CCCCC2)CC1 | - | - | - | -
COc1ccc(-c2cc(C(=O)NC3CCCCCC3)[nH]n2)cc1S(=O)(=O)N(C)C | - | 51 | - | -
CCOc1ccccc1C(=O)N1CCC2(CC1)CC(=O)c1ccccc1O2 | - | - | - | -
O=C(NC1CCCC1)C1CC(=O)N(c2cccc(-c3noc(-c4cccs4)n3)c2)C1 (centres undefined) | - | 61 | - | -
O=C(C[C@@H]1CCN2C[C@@H]1CCCOc1ccccc1CN(C(=O)c1cccnc1)CC2=O)N1CCOCC1 | - | 78 | 86 | 92
N#Cc1cc([N+](=O)[O-])cnc1NC1CCCCCC1 | - | - | - | -
Cc1c(CC(=O)NC2CC2)c(=O)oc2cc3c(cc12)CCC1(CCCCC1)O3 | - | - | - | -
COc1ccc(-c2cc3nc([C@H](C)NC(=O)Cc4ccccc4C)nn3cn2)cc1 | 47 | 61 | - | -
CCn1nnc2c(N3CCN(c4ccccc4Cl)CC3)ncnc21 | - | - | - | -
NS(=O)(=O)c1ccc(CNS(=O)(=O)/C=C/c2ccccc2)cc1 | - | 85.9 | 56.7 | 78.2
O=C(Nc1ccccc1F)c1cc(-c2cccnc2)n[nH]1 | - | 70 | . | .
CCC(C)NC(=O)c1cc2c(=O)n3cccc(C)c3nc2n1Cc1ccccc1 (centres undefined) | - | - | - | -
Cc1cccc(C)c1NC(=O)C(NC(=O)c1ccn[nH]1)c1ccccc1 (centres undefined) | - | - | - | -
CCC(C)c1ccc(NC(=O)COc2nc3ccccc3nc2C)cc1 (centres undefined) | - | 47.4 | - | -
COc1ccc(C(=O)CCN2CCOCC2)cc1[N+](=O)[O-] | 36 | - | - | -
Cc1ccc(S(=O)(=O)N(C)c2ccc(OCC(=O)Nc3ccc4cn[nH]c4c3)cc2)cc1 | - | - | - | -
Cc1ccc2c(c1)n(S(=O)(=O)c1ccc(F)cc1)c(=O)n2S(=O)(=O)c1ccc(F)cc1 | - | 33 | - | 35
CC(C)NC(=O)[C@H](Cc1ccccc1)NC(=O)N1CCn2c1nc1ccccc12 | - | 33.1 | - | 62.4
COc1ccc(-c2ocnc2C(=O)NCc2ccc(F)cc2)cc1 | - | - | 54.8 | -
N#Cc1ccc(CC2(Cc3ccc(C#N)cc3)C(=O)N(Cc3ccccn3)C(=O)c3ccccc32)cc1 | - | - | - | 44.5
Cc1c(CC(=O)N2CCN(c3ccccn3)CC2)c(=O)oc2cc(O)ccc12 | - | - | - | -
Cc1ccc(S(=O)(=O)N2CC(C(=O)NC3CCCCC3)C3(CCOCC3)C2)cc1 (centres undefined) | - | - | - | 31
Fc1ccc(-c2cn3c4ccccc4n(Cc4ccc(Cl)cc4)c3n2)cc1 | - | 45.7 | - | -
CCc1ccc(NC(=O)C2Nc3ccccc3S(=O)(=O)N2)cc1 (centres undefined) | - | 41 | - | 46
SMILES | OTUD3 inh | USP17 block | USP28 block | USP30 block
O=C(CSc1ncnc2c1oc1ccccc12)Nc1cccc2ccccc12 | - | - | - | -
O=C(CC1C(=O)N(Cc2cccnc2)c2nc3ccccc3n21)Nc1cccc([N+](=O)[O-])c1 (centres undefined) | - | - | - | -
COc1ccc(C(=O)Nc2ccc3c(c2)Sc2ncccc2C(=O)N3C)cn1 | - | - | 65 | -
CCOc1ccc(CCNC(=O)c2cnc(Nc3ccccc3OC)c3ccccc23)cc1OCC | - | - | - | -
Cn1c(SCCOc2ccc(Cl)cc2)nnc1-c1ccc2c(c1)OCCO2 | - | - | - | 54
Cc1ccc(-n2ccnc(NC(=O)c3ccccn3)c2=O)cc1C | - | . | - | -
Cc1cccc(Cl)c1NC(=O)Nc1ccc(NC(=O)c2ccccc2O)cc1 | - | 53 | - | -
Cc1ccc(C)c(S(=O)(=O)N2CCN(c3nc(-c4cccs4)nc4ccccc34)CC2)c1 | - | - | - | 30.8
CCCCCCCCCc1cc(OC(=O)c2c(CCCCCCCCC)cc(O)cc2O[C@@H]2O[C@H](CO)[C@@H](O)[C@H](O)[C@H]2O)cc(O)c1C(=O)O | 101 | 100 | 101 | 104
CC(C)Cc1nc2oc3c(N4CCN(CCO)CC4)ncnc3c2c2c1CCC2 | - | - | - | -
NCCn1nc(C2CCN(C(=O)Cc3cccc(F)c3)C2)c2cccnc21 (centres undefined) | - | 36.6 | - | -

Screening data: PubChem BioAssay, Buhrlage Lab, Dana-Farber Cancer Institute and Novartis Institutes for BioMedical Research (Cambridge, Mass)
